Assay outcomes from PubChem BioAssay.
The list is not random: actives were taken first. Their share in the collection is about 8.3%.
Giardia FBPA inh – qHTS Assay for Inhibitors of Fructose-1,6-bisphosphate Aldolase from Giardia Lamblia | A8B2U2 | purified Giardia FBPA | Potency, µM (highest dose often 59.6 µM), for the others: top-dose activity, negative = inhibition, most hits filed as inhibitors | hit rate 0.71% among 290,000; further: potency means the concentration at half of the fitted maximal effect; nearly all actives have a fitted effect of over 55% in size
Target sequence (A8B2U2 whole entry, looked up): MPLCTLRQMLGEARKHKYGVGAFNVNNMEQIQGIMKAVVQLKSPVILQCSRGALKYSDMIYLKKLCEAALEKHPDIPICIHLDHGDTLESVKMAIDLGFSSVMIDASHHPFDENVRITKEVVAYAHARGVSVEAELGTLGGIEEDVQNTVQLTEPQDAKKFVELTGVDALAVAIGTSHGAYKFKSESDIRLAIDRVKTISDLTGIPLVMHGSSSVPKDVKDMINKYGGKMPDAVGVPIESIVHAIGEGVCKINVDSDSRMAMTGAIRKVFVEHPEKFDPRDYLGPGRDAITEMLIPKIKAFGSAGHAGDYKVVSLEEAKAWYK
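40 nM FBPA preincubated 10 min at RT with compound (up to 57.5 uM final), then substrate plus GAPDH/TPI/NAD/arsenate coupling and diaphorase/resazurin added. Fluorescence read after 20 min at RT, 525/598 nm.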
HCV inhibitor – qHTS Assay for Inhibitors of Hepatitis C Virus (HCV); Huh7.5.1 HCVcc-Cre infection, luciferase reporter, 44 h; Potency, µM (top dose mostly 41.8 µM), without a hit: at the top dose activity change, negative = inhibition, most hits filed as inhibitors; hit rate 3.4% among 340,000; AID 651820, 2012; further: potency means the concentration at half of the fitted maximal effect
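Compounds are dispensed onto cells plated 4 h earlier at 1,000 per well, with HCVcc-Cre virus (about 0.5 moi) added next. Following 44 h of culture, luminescent signal is measured for 15 sec after 15 min with substrate at room temperature.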
MARV entry inh – qHTS for inhibitors of binding or entry into cells for Marburg Virus; hit rate 1.8% among 300,000; Potency, µM (top dose mostly 37.8 µM), without a hit: at the highest dose activity change, negative = inhibition, most hits filed as inhibitors; Marburg virus pseudotyped entry inhibition, cell reporter; AID 540276, 2011; calls by dose curve; tested in HEK293 cells; further: potency means the concentration at half of the fitted maximal effect
LASV entry inh – qHTS for Inhibitors of binding or entry into cells for Lassa Virus; Lassa virus pseudotype entry inhibition, cell reporter; Potency, µM (titrated, usually from 37.9 µM), for inactives: top-dose activity change, negative = inhibition, usual class: inhibitors; hit rate 1.2% among 300,000; AID 540256, 2011; calls by dose curve; tested in HEK293 cells; further: potency means the concentration at half of the fitted maximal effect; nearly all actives have a fitted effect of over 50% in size
FMDV inh – High Throughput Screening for Foot and Mouth Disease Virus Antivirals; FMDV antiviral cell-based qHTS; Potency, µM (doses to about 57.9 µM), for inactives: at the top dose activity change, negative = inhibition, usual class: inhibitors; AID 1159524, 2015; hit rate 1.2% among 410,000; calls by dose curve; tested in HEK293T cells; further: read-out not given here; potency means the concentration at half of the fitted maximal effect; nearly all actives have a fitted effect of over 45% in size
HCMV inh – qHTS Assay for inhibitors of the human cytomegalovirus (HCMV) | HFF cells, HCMV-luciferase reporter, 72 h; hits give low values | activity change, negative = inhibition, % at 57.5 µM | hit rate 4.5% among 410,000; in the data active means activity change below about -60%; inconclusive means no clear call, values can overlap the other calls; inactive means above about -39%
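Steps: HFFs plated, 16 h 37C; compounds added; HCMV-luciferase added to MOI 1 PFU/cell; 72 h 37C; OneGlo reagent, 5 min room temperature; luminescence read, normalized to controls.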
An asterisk follows results filed as active; ? = inconclusive; nt = no result given; ! = not active in a repeat; [ ] = dose if it differs, or a comment. Unless noted, the call rests on the fitted dose curve; in most records, active means well fitted curve in the direction sought with a large enough effect; inconclusive means small, poorly fitted or top-dose-only effect, or another doubt; inactive means no such curve, though single readings can be large; an effect the other way counts as inactive or inconclusive. On the % scale 0 is the no-effect control and ±100 the full control effect.

SMILES	Giardia FBPA inh	HCV inhibitor	MARV entry inh	LASV entry inh	FMDV inh	HCMV inh
CCc1nn(C(C)C(=O)NC2CCCCCC2)c(=O)c2cc3occc3n12 (centres undefined)	nt	10µM*	20.6%[46.1 µM]	18.0%[46.1 µM]	22.9%	?
CC(C)Cn1c(N)c(C(=O)COC(=O)c2ccccc2F)c(=O)n(C)c1=O	-2.5%	11.2µM*	-0.9%[46.1 µM]	-25.0%[46.1 µM]	-5.4%	-21.0
CCN(CC)CCn1c(N)nc2ccccc21	-13.4%	-22.0%	?	4.1%	1.3%	?
COc1cccc(C(c2nnnn2Cc2ccccc2)N2CCC(n3c(=O)[nH]c4ccccc43)CC2)c1OC (centres undefined)	nt	nt	nt	nt	-29.0%	-70.0*
Cc1cc(/C=C\c2ccc3cc(N(C)C)ccc3[n+]2C)c(C)n1-c1ccccc1	?	1µM*	nt	nt	20µM*	nt
Cc1ccc(S(=O)(=O)N2CCC(c3nnc(-c4cccc(C)c4)o3)CC2)cc1	nt	nt	-3.9%[46.1 µM]	-22.8%[46.1 µM]	3.0%	-92.5*
CCCCS(=O)(=O)c1nc(-c2ccc(Br)cc2)cc(-c2ccccc2)c1C#N	nt	nt	nt	1.1%[46.1 µM]	?	?
CC(C)(C)c1cc(CCC(=O)N2CCNCC2)c(C(C)(C)C)cc1O	8.4%	?	14.6µM*	-23.5%	-17.4%	-2.1
CCOc1ccc2nc(NC(=O)CSC3=NCCS3)sc2c1	-5.6%	8.91µM*	?	?	-25.7%	-34.2
Clc1ccc([C@H](Cn2ccnc2)OCc2csc3c(Cl)cccc23)c(Cl)c1	8.8%[21.7 µM]	nt	nt	nt	nt	nt
CC1(C)Cc2c(sc(NC(=O)c3ccccc3)c2C(=O)O)CO1	?	-20.1%	?	?	9.4%	66.0
C/C(=N\Nc1nc(C(C)(C)C)cs1)c1ccc(O)cc1	?	-19.7%	nt	nt	0.0%	-22.0
Cc1ccc(-n2c(C)nc3c(cnn3-c3ccc(F)cc3)c2=O)cc1C	-1.6%	4.9%	5.4%	-13.8%	?	-23.4
CCOC(=O)c1c(-c2cccs2)csc1NC(=O)CN(CC)CC	0.8%	11.2µM*	?	?	-23.7%	-24.8
COc1cccc(CN2C(=O)C(C)N(C(=O)c3c(F)cccc3F)c3ccccc32)c1 (centres undefined)	-4.2%	10µM*	nt	nt	28.2µM*	-83.2*
O=C(CCC1CCCC1)N1CCc2c([nH]c3ccccc23)C1c1ccc(F)cc1 (centres undefined)	nt	nt	nt	5.01µM*	-19.9%	-84.4*
CCOc1cc(/C=N/NC(=O)Cc2ccc(C(F)(F)F)cc2[N+](=O)[O-])ccc1O	-0.1%	-25.7%	1.7%	-2.4%	-10.7%	-60.7*
Cc1ccc(C)c(OCC(=O)Nc2ccc3c(c2)OCO3)c1C	-6.9%	11.2µM*	?	?	0.0%	67.4
Nc1nc(-c2ccc([N+](=O)[O-])cc2)cs1	0.2%	-2.0%	?	7.1%	30.2%	-79.3*
Cc1nc(SC2CC(=O)N(c3ccccc3)C2=O)n[nH]1 (centres undefined)	?	10.5%	-0.1%[46.1 µM]	0.6%	2.7%	-60.2*
CCOc1cc(/C=N/NC(=O)N/N=C/c2ccc(O)c(OCC)c2)ccc1O	nt	?	7.08µM*	?	-27.1%	25.0
CCOc1ccc(CN(C(=O)c2oc3cc(C)ccc3c2C)C2CCS(=O)(=O)C2)cc1 (centres undefined)	1.3%	?	?	13µM*	-20.2%	13.8
CCOC(=O)c1c(-c2cccs2)csc1NC(=O)CC(C)C	1.8%	?	-13.6%	-16.2%	-7.4%	29.1
CCCCCn1c(=O)c(C(=O)Nc2ccccc2N)c(O)c2ccccc21	?	?	nt	nt	-19.4%	-37.7
O=[N+]([O-])c1ccc(-c2csc(NN=C3CCCC3)n2)cc1	-3.4%	8.91µM*	?	13.5%[46.1 µM]	-19.0%	?
SMILES	Giardia FBPA inh	HCV inhibitor	MARV entry inh	LASV entry inh	FMDV inh	HCMV inh
C=CCCN1[C@@H](Cc2ccccc2)COc2ccccc2S1(=O)=O	nt	nt	nt	?	nt	-18.8
Cc1cc(C)nc(SCc2ccc(C(=O)N/N=C/c3ccc(C(=O)O)cc3)cc2)n1	-8.2%	-6.7%	7.9%[46.1 µM]	8.8%	-4.4%	15.6
CCCc1cc(=O)[nH]c(SCC(=O)NC(=O)OCC)n1	-23.2%	23.6%	10.7%	23.7%	11.0%	?
Cn1c(=O)c(-c2ccc(Cl)cc2)nc2cnc(N3CCOCC3)nc21	-2.1%	nt	nt	nt	24.6%	nt
Clc1ccccc1C1=Nn2c(nnc2-c2ccncc2)SC1	-0.2%	-1.0%	-19.7%	8.0%	-25.2%	-76.1*
Cc1cc(F)ccc1-n1nnc(C(N)=O)c1C	nt	nt	6.5%[46.1 µM]	1.1%[46.1 µM]	-0.3%	7.9
CCOc1ccc(NC(=O)CSc2nc3ccsc3c(=O)n2C(C)CC)cc1 (centres undefined)	nt	nt	nt	-4.8%[46.1 µM]	-21.9%	3.8
COc1ccc(-c2nnc(C3CCN(S(=O)(=O)c4ccc(C)c(C)c4)CC3)o2)cc1	nt	nt	8.6%[46.1 µM]	-18.8%[46.1 µM]	-28.1%	19.8
COC(=O)c1cc2occc2n1Cc1nc(-c2ccccc2)oc1C	nt	nt	?	nt	-10.9%	-1.1
CCCCN(CC)CCCNC(=O)c1nn(-c2ccc(OC)cc2)c(=O)c2c1c1ccccc1n2C	nt	nt	-6.4%[46.1 µM]	19.3%[46.1 µM]	-10.3%	5.6
CN(C)c1ccc(C=C(C#N)C#N)cc1	-0.5%	1.0%	?	15.8%	-14.6%	-19.8
CCCCCCCc1cc2ccccc2c2c(C(=O)OC)c(C(=O)OC)c(C(=O)OC)n12	nt	nt	18.3%[14.2 µM]	?	nt	nt
CCN(CC)S(=O)(=O)c1ccc(N/N=C/c2cc(OC)ccc2O)nc1	3.0%	2.82µM*	?	?	-24.3%	-103.4*
COC(=O)Nc1ccc2ccc3c(NC(=O)OC)ccc4ccc1c2c43	nt	12.6µM*	2.3%	-1.7%	-15.7%	-23.3
O=C(Oc1ccccc1F)c1nc(SCc2ccccc2F)ncc1Cl	nt	nt	8.8%[46.1 µM]	-9.5%[46.1 µM]	-13.7%	23.3
N#C/C(=C\c1c(N2CCCCC2)nc2ccccn2c1=O)C(=O)NC1CCS(=O)(=O)C1 (centres undefined)	-3.3%	5.7%	3.4%	9.5%	-9.2%	7.0
COc1ccc(Cl)cc1N1C(=O)[C@@H]2C[C@H]1CN2Cc1nc2ccccc2nc1C	nt	nt	nt	nt	4.5%	nt
C[C@@H]1C(c2ccccc2)=CC(=O)c2nc3ccccc3cc2[C@@H]1C(=O)N1CCCC1	nt	nt	-10.4%[14.2 µM]	nt	nt	nt
COCCn1nnnc1C(c1cccs1)N1CCN(c2cc(C)ccc2C)CC1 (centres undefined)	-21.7%	5.3%	16.4µM*!	?	nt	-8.1
COc1ccc(C2=NS(=O)(=O)N(C)C(C(=O)Nc3ccc(OC(F)(F)F)cc3)=C2)cc1	nt	nt	2.6%[46.1 µM]	0.1%[46.1 µM]	?	9.5
Cc1ccccc1CNC(=O)c1ccc2sc([C@H]3C[C@H](O)[C@@H](CO)O3)nc2c1	nt	nt	nt	nt	14.9%	67.6
CCCCCCCCn1c(=O)c(C(=O)OC)c(N)c2ccccc21	0.4%	12.6µM*	?	?	?	-64.4*
